Test results from PubChem BioAssay AID488977 (Johns Hopkins Ion Channel Center, 2010).
Screen size: about 310,000 compounds; about 1,500 (0.48%) were called active.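 The calls were made as follows: active = initial fluorescence not abnormally high and integrated response B-score, plate-corrected, over 3 SD above library mean; inactive = the rest.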 Many of the other results were omitted from the sample, so actives are more common in it than they were. Some structures have more than one record in an assay (separate samples or runs), and their calls can disagree.

What follows are compounds tested against High affinity choline transporter 1 (Homo sapiens) (UniProt Q9GZV3) (assay: allosteric activators of human choline transporter – cell-based, membrane potential dye, choline EC20, primary screen (AID 488977)). Details: CHT-expressing cells, at 10 µM, LV-AA mutant CHT in HEK293 cells; hits give high values.
Chain of High affinity choline transporter 1 (Homo sapiens) (Q9GZV3 whole entry, looked up): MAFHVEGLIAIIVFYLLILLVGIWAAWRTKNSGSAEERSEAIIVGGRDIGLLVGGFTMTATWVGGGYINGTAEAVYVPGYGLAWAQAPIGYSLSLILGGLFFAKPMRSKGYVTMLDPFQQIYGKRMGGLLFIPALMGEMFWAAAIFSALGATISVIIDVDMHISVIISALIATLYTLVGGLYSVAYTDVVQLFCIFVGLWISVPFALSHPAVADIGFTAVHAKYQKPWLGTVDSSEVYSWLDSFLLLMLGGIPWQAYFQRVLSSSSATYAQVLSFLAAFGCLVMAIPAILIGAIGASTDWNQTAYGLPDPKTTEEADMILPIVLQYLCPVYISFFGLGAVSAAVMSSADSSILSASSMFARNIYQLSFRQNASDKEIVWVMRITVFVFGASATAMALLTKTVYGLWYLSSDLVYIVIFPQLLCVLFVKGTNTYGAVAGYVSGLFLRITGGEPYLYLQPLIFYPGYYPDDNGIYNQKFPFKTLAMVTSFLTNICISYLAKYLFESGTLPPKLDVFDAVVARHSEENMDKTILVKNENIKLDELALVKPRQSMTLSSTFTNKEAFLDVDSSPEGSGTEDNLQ
With `COc1cccc(CC2(CO)CCCN(Cc3ccc(OC(F)F)cc3)C2)c1` (stereo not given) the B-score was “inactive”. With `O=C(NCCC1=CCCCC1)C1CCN(Cc2cnn(-c3ccccc3)c2-n2cccc2)CC1` the B-score was 6.26 (active). For `COc1cc(OC)c(NC(=O)c2ccc(Br)o2)cc1Cl`, the B-score was “inactive”. With `C=CCNc1nnc(SCC(=O)N2CCCCC2)c2ccccc12` the B-score was “inactive”. `CC1(C)Cc2c(sc3nc4n(c(=N)c23)CCCCC4)CO1` was tested, and the B-score was 7.43 (active). With `COc1cccc(OCCCN2CCCCCC2)c1` the B-score was “inactive”. `Cc1cccn2c(=O)c3cc(C(=O)NCCN4CCOCC4)c(=N)n(Cc4cccnc4)c3nc12` was tested, and the B-score was “inactive”. With `CCN(CC)CCn1c2c(c(SCC(=O)Nc3ccc(C(C)C)cc3)nc1=O)CCC2` the B-score was “inactive”. `COc1ccc(CCNC(=O)C(=O)NCC2CCCN2S(=O)(=O)c2cccs2)cc1OC` (stereo not given) was tested, and the B-score was “inactive”. For `O=C1c2ccccc2S(=O)(=O)N1CC(O)Cn1c2ccccc2c2ccccc21` (stereo not given), the B-score was “inactive”. In the case of `CCN1CCN(c2c(Cl)cccc2NC(=O)c2ccc(Br)o2)CC1`, the B-score is reported as 8.41 (active). With `COc1ccc(/C=N/NC(=O)c2cc(-c3cccc(C)c3)nc3ccccc23)cc1O` the B-score was “inactive”. `CC1CCC2(CC1)NC(=O)N(CC(=O)c1ccc3c(c1)OCO3)C2=O` (stereo not given) was tested, and the B-score was “inactive”. `CCn1cc(C(=O)NCCO)c(=O)c2cc(F)c(N3CCN(C)CC3)cc21` was tested, and the B-score was “inactive”. `COc1cc(C(=O)N(C)Cc2cccc(OC)c2OC)ccc1OCC(=O)Nc1cccc(C(F)(F)F)c1` was tested, and the B-score was “inactive”. `Cc1ccc(C(=O)c2ccc(N3CCN(C)CC3)c([N+](=O)[O-])c2)cc1` was tested, and the B-score was 6.4 (active). With `N=c1c2c3c(sc2ncn1N)CCCCC3` the B-score was “inactive”. With `CS(=O)(=O)N(CC(O)Cn1c2ccccc2c2ccccc21)c1cccc2ccccc12` (stereo not given) the B-score was “inactive”. `Cc1cc(NC(=O)c2cnn3cccnc23)n(-c2ccccc2)n1` was tested, and the B-score was 6.76 (active). With `CCOC(=O)[C@H]1[C@H]2COc3ccc(Cl)cc3[C@@H]2N2C(=O)c3cc(C)ccc3NC(=O)[C@@]12C` the B-score was “inactive”. In the case of `CCN1/C(=C\c2ccc3ccccc3[n+]2CC)Sc2cc(C)ccc21`, the B-score is reported as “inactive”. With `CC(Sc1nc2ccccc2c(=O)n1Cc1ccco1)C(=O)c1ccccc1` (stereo not given) the B-score was 7.82 (active). `Cc1cc(/C=N/NC(=O)CC2(C)OCCO2)c(C)n1-c1ccc(Cl)c(Cl)c1` was tested, and the B-score was “inactive”. For `N#Cc1ccc(/C=C2\CCn3c2nc2cc(C(=O)O)ccc2c3=O)cc1`, the B-score was 6.78 (active). `NC(N)=Nc1nc(-c2ccccc2)c2cc(Cl)ccc2n1` was tested, and the B-score was “inactive”. For `COC(=O)c1c(C)[nH]c(C)c1-c1ccc([N+](=O)[O-])cc1`, the B-score was “inactive”. With `CCCCCCCCCCOC(=O)Cn1c(COc2cccc(OC)c2)[n+](C)c2ccccc21` the B-score was 10.7 (active). With `CCCCCCSc1ccc([C@@H]2[C@@H]3C(=O)N(CC)C(=O)[C@@H]3[C@]3(C(=O)OC)CCCCN23)cc1OC` the B-score was “inactive”. With `Cc1ccccc1NC(=O)COc1cccc2c1CCNC2=O` the B-score was “inactive”. With `CCCCCC(=O)N1CCN(S(=O)(=O)c2ccc3c(c2)OCCCO3)CC1` the B-score was “inactive”. For `O=C(NCCc1ccco1)C(=O)NCCC1CCCCN1S(=O)(=O)c1ccccc1` (stereo not given), the B-score was “inactive”. With `Cn1c(=O)n(C)c2cc(C(=O)Nc3ccc(Br)cc3)ccc21` the B-score was “inactive”. In the case of `O=C(c1ccccc1)N1CCN(c2ccc([N+](=O)[O-])c(NCc3ccco3)c2)CC1`, the B-score is reported as “inactive”. `COc1ccc(NC(=O)CN(C)C(=O)c2cccc(S(=O)(=O)N3CCN(c4ccccc4)CC3)c2)cc1` was tested, and the B-score was “inactive”. For `CC(OC(=O)C1CC(=O)N(Cc2ccccc2)C1)C(=O)Nc1ccccc1[N+](=O)[O-]` (stereo not given), the B-score was “inactive”. For `O=C(CSc1nnc(-c2ccccc2)o1)N1CCOCC1`, the B-score was “inactive”. With `CCN(CC)C(=O)N(CC)Cc1ccccc1` the B-score was “inactive”. With `CCOCCCNc1nc(-c2ccccc2)nc2ccccc12` the B-score was “inactive”. For `O=C(CCC1CCCCC1)Nc1cc(C(F)(F)F)ccc1N1CCOCC1`, the B-score was “inactive”. For `Cc1ccc(C(=O)C[n+]2cc(-c3ccccc3)n3c2CCCCC3)cc1`, the B-score was 7.44 (active) and the outcome was “inactive”. With `O=C(Nc1ccc2nc3n(c(=O)c2c1)CCCC3)c1ccc(Cl)nc1` the B-score was “inactive”. `Cc1cc(Br)ccc1NC(=O)CN(C)C(=O)CN1C(=O)NC2(CCCC2)C1=O` was tested, and the B-score was “inactive”. For `O=C(N/N=C/c1cc(Br)c(O)c([N+](=O)[O-])c1)C(O)(c1ccccc1)c1ccccc1`, the B-score was “inactive”. `COc1cccc(OCC(=O)Nc2ccccc2C(N)=O)c1` was tested, and the B-score was “inactive”. `COc1ccc(C(=O)NCC(c2ccco2)N2CCc3ccccc32)cc1OC` (stereo not given) was tested, and the B-score was “inactive”. In the case of `CC(C)c1nc2sc3c(c2c(=O)n1N)CC(C)(C)OC3`, the B-score is reported as “inactive”. In the case of `COc1cc2c(cc1OC)C(Nc1ccc(S(N)(=O)=O)cc1)=NC(C)(C)C2`, the B-score is reported as 9.17 (active). In the case of `Cc1ccc(/C=C2\CCn3c2nc2cc(C(=O)O)ccc2c3=O)c(C)c1`, the B-score is reported as “inactive”. `CC(C)CC(CO)N1CCN(C(=O)c2ccc(Cl)cc2Cl)CCC1=O` (stereo not given) was tested, and the B-score was “inactive”.
